Measurements taken from PubChem BioAssay (NCI).
Compounds without any hit were thinned out: in the full panel of roughly 83,000, 20% have a hit.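 Testing used 96-well plates and a 48-hour single-concentration exposure. Example: -40 means 40% of the starting cells died.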 A number with no mark means an inactive call. Calls of active or inactive are those of the source. The calls were made as follows: active = growth percent below 10; inactive = the rest.

What was measured:
Test in all cases: NCI-60 one-dose screen, 48 h (100 = growth as untreated, 0 = no growth, -100 = all killed)
Details in all cases: 10 µM unless noted
[1] = system: NCI-H23 lung
[2] = system: NCI-H226 lung
[3] = system: NCI-H322M lung
[4] = system: HOP-62 NSCLC
[5] = system: NCI-H460 lung
[6] = system: HOP-92 NSCLC
[7] = system: NCI-H522 lung
[8] = system: A549/ATCC NSCLC
[9] = system: 786-0 renal
[10] = system: COLO 205 colon
[11] = system: DU-145 prostate
[12] = system: K-562 leukemia
[13] = system: MALME-3M melanoma
[14] = system: MDA-MB-231 breast
[15] = system: RXF 393 renal
[16] = system: SF-268 CNS
[17] = system: SF-295 CNS
[18] = system: SF-539 CNS
[19] = system: UACC-257 melanoma
[20] = system: M14 melanoma

Row | Compound | growth [1] | growth [2] | growth [3] | growth [4] | growth [5] | growth [6] | growth [7] | growth [8] | growth [9] | growth [10] | growth [11] | growth [12] | growth [13] | growth [14] | growth [15] | growth [16] | growth [17] | growth [18] | growth [19] | growth [20]
1 | C=C1C(=O)O[C@H]2[C@H]1CC/C(COC(=O)NCc1ccc(Cn3c(=O)sn(CCCC)c3=O)cc1)=C\CC[C@@]1(C)O[C@@H]21 | 80.8% | 78.5% | 105% | 91.6% | 95.4% | -6.79% (active) | -55.8% (active) | 93.5% | 41.8% | -25% (active) | 20.2% | 0.885% (active) | -24.1% (active) | 38.4% | 33.5% | 82.4% | 101% | 59.6% | 50.8% | 6.26% (active)
2 | CN(Cc1ccccc1)c1nc(Cl)c(C2CC(c3ccc(Cl)cc3)=NN2c2cc(Cl)cc(Cl)c2)s1 (stereo not given) | 94.3% | 102% | 102% | 91.6% | 106% | 91.6% | 91.3% | 95% | 93.8% | 105% | 109% | 87% | 97.3% | 110% | 104% | 100% | 95.3% | 106% | 110% | 96.1%
3 | CSc1nn2c(-c3cc4cc(Br)ccc4oc3=O)ccnc2c1C#N | 95.3% | 99.3% | 102% | 97.9% | 104% | 105% | 92.8% | 107% | 101% | 119% | 110% | 104% | 120% | 105% | 109% | 103% | 103% | 106% | 106% | 104%
4 | Nc1c(C(=O)c2ccc(Cl)cc2)sc(Nc2ccccc2)c1-c1nc2ccccc2s1 | 17% | 49.9% | 30.5% | -7.72% (active) | -0.299% (active) | -18.7% (active) | 7.38% (active) | 17.8% | 8.1% (active) | 51.4% | 25.5% | 55.2% | 20.7% | 18.8% | 72.8% | 45.5% | -24.4% (active) | 43.2% | 58.8% | 30.6%
5 | Cc1c(N2CCCCC2)[nH]c2ccccc12 | 108% | 119% | 104% | 119% | 101% | 46.8% | 90.2% | 89% | 103% | 124% | 120% | 113% | 121% | 121% | 116% | 117% | 89% | 121% | 94% | 105%
6 | COc1cc(/C=C/c2cc(/C=C/c3ccc(O)c(OC)c3)n(C(=O)Nc3ccc(C)cc3C)n2)ccc1O | -26.1% (active) | -3.7% (active) | 8.13% (active) | -35.7% (active) | 1.87% (active) | -27% (active) | 6.31% (active) | -3.98% (active) | -59.1% (active) | -65.6% (active) | -26.6% (active) | -7.18% (active) | -21.7% (active) | 10.2% | -67.3% (active) | 3.8% (active) | -51% (active) | -19.6% (active) | -21.4% (active) | -38.1% (active)
7 | O=C(OCC(O)(CO)C(=O)NC12CC3CC(CC(C3)C1)C2)c1ccc(Cl)cc1 (stereo not given) | 97.6% | 89.1% | 103% | 103% | 105% | 101% | 88.2% | 91.4% | 99.4% | 102% | 108% | 91.4% | 103% | 101% | 101% | 99.7% | 93.1% | 107% | 99.2% | 98.7%
8 | CC(=O)c1ccc(Nc2nccc(-c3ccc(Cl)cc3)n2)cc1 | 84.2% | 54% | 100% | 108% | 85.5% | 109% | 90.8% | 87% | 101% | 105% | 102% | 83.9% | 101% | 101% | 103% | 93% | 101% | 92.3% | 106% | 101%
9 | Clc1nc(N2CCC[N+]3(CC2)CC[N+]2(CCCNCC2)CC3)nc(N2CCC[N+]3(CC2)CC[N+]2(CCCNCC2)CC3)n1 (stereo not given) | 89.2% | 68.4% | 99.7% | 91.1% | 76.8% | 131% | 94% | 86.1% | 72.8% | 106% | 91% | 104% | 3.84% (active) | 86.5% | 100% | 76.8% | 104% | 87.5% | 81.3% | 103%
10 | COc1ccc(-c2cc(-c3ccc(N(C)C)cc3)nc(NC(=O)c3cccnc3)n2)cc1 | 105% | 98.8% | 93% | 100% | 96.1% | 124% | 93% | 105% | 103% | 104% | 99.5% | 93.3% | 120% | 93.8% | 107% | 90.6% | 104% | 94.3% | 120% | 124%
11 | COc1ccc(C(=O)C2OC3=C(C(=O)CC(C)(C)C3)C2c2cccc(Oc3ccccc3)c2)cc1 (stereo not given) | 97% | 86.9% | 95.1% | 97% | 96.9% | 76.4% | 76.3% | 85.7% | 93% | 110% | 102% | 87.2% | 112% | 87.5% | 101% | 92.5% | 97.1% | 94.5% | 91% | 98.7%
12 | N#Cc1c(-c2ccc(Cl)cc2)nc(NN=Cc2cccc(Cl)c2)nc1N1CCOCC1 | 101% | 91.6% | 88.7% | 92.7% | 91.6% | 89.3% | 94.5% | 81.9% | 70.1% | 61% | 76% | 35.1% | 131% | 90.6% | 61.4% | 90.3% | 102% | 79.1% | 100% | 84.6%
13 | CC(=O)[C@H]1CC[C@]2(C)[C@@H]1CC[C@@H]1[C@@]3(C)C/C(=C/c4cccnc4)C(=O)C(C)(C)[C@@H]3CC[C@]12C | 78.2% | 81.1% | 91.6% | 115% | 67.3% | 48.8% | 68% | 65.9% | 121% | 64.2% | 85.3% | 30.3% | 82.6% | 83.9% | 97.7% | 79.7% | 89.8% | 97.6% | 63.4% | 71.8%
14 | C=CC(=O)Nc1ccc2ncnc(Nc3cccc(NS(=O)(=O)CCC)c3Cl)c2c1 | 68.9% | 46.7% | 15.8% | 67.3% | 68.6% | 35.1% | 17.8% | 50.8% | 42.4% | 12% | 37.8% | 67.2% | 7.81% (active) | 24.3% | 15.1% | 48% | 72.9% | 44.4% | 5.07% (active) | 19.6%
15 | Clc1ccc2c(NCCCn3cnc4c(N5CCCC5)nc(Cl)nc43)ccnc2c1 | 98.7% | 102% | 92.7% | 91.5% | 107% | 107% | 91.5% | 96.5% | 96.4% | 88.2% | 106% | 90.4% | 101% | 89.8% | 123% | 94.4% | 101% | 99.1% | 102% | 93.9%
16 | CCOC(=O)/C=C1\S/C(=N\Nc2cc(=O)[nH]c3ccc(OC)cc23)N(c2ccccc2)C1=O | 94% | 93.2% | 101% | 97.5% | 110% | 89.7% | 83.3% | 104% | 94.4% | 95.7% | 98.6% | 86.5% | 101% | 107% | 111% | 101% | 102% | 97.4% | 102% | 99.9%
